Assay outcomes deposited in PubChem BioAssay by University of Kansas High Throughput Screening Laboratory.
Pf apPOL block: Pf-apPOL inhibitors, biochemical, fluorescence | Plasmodium falciparum apicoplast DNA polymerase (apPOL) | Recombinant Pf-apPOL, molecular beacon fluorescence, 1.5 h | inhibition, % at 10 µM | actives 0.25% (n = 210,000) | AID 1794808, 2022
mHTT-CaM PPI inh: mutant huntingtin-calmodulin interaction inhibitors – biochemical, AlphaScreen, primary screen; P42858; AlphaScreen His-mHTT/GST-CaM binding, luminescence; inhibition, % at 15 µM; actives 3.6% (n = 190,000); AID 1671202, 2021;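 further: 0% = both proteins with DMSO and 100% = one protein alone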
* hit, by the source's call; nt = no result given; ! = a repeat was not active. Sampled rows, rich in hits. Any-hit rate of the full collection: about 3.5%. No stated cut-off is given here; in the data, active means inhibition above about 50%; inactive means the rest.

SMILES	Pf apPOL block	mHTT-CaM PPI inh
CC(C)Cn1cc2c3c(cccc31)CN(C(=O)Cc1cccs1)CC2	-7	64*
COc1ccc(CNC(=O)N2CC3CC2CC3NC(=O)c2ccccc2)cc1 (stereo not given)	-3	2
COc1cc2c(cc1OC)C(COc1ccc(F)cc1)N(C(=O)c1cccc(F)c1)CC2 (stereo not given)	-1	76*
COc1ccc(Nc2nc(-c3sc(C)nc3C)cs2)cc1	-4	52*
O=C(Nc1ccc(Cl)c(-c2nc3ncccc3o2)c1)c1ccc([N+](=O)[O-])o1	-9	13
O=C1Nc2ccccc2/C1=C\c1c(Cl)cccc1Cl	2	49
COc1ccc(-c2nc3cc(C)ccn3c2NC(=O)C2CCCC2)cc1	7	31
CC(C)C(=O)NCc1csc(C2CCCN(C(=O)c3ccccc3F)C2)n1 (stereo not given)	-7	-12
O=C(Nc1nc(-c2ccccn2)cs1)c1ccccc1[N+](=O)[O-]	-131	100*
CCCOc1ccc(C=Nc2ccc(S(=O)(=O)Nc3ccccn3)cc2)cc1	-5	-5
CN(C)c1ccc(/C=C/c2cc[n+](C)c3ccccc23)cc1	3	80*
N#Cc1c(-c2ccco2)cc(-c2ccco2)[nH]c1=O	93*	nt
Cc1ccc2nc(-c3cc(N=Cc4ccc([N+](=O)[O-])cc4)ccc3O)oc2c1	7	15
CC1(C)CC(=O)C2=C(C1)OC(c1ccc(I)o1)C(C#N)=C2N (stereo not given)	-8	4
CC(=O)Nc1cccc(N2CC(C(=O)Nc3ccc(C)cc3C)CC2=O)c1 (stereo not given)	0	10
C=CCNC(=O)C(=O)Nc1ccc(Br)cc1	-6	-6
Cc1ccc(-c2nc(C3CCN(S(=O)(=O)c4ccccc4F)CC3)no2)cc1	-5	-6
COc1ccc(C2C(C(=O)N(C)c3ccc(Cl)cc3)CC(=O)N2c2ccc(OC)cc2)cc1 (stereo not given)	-2	87*
Cc1cc(C)cc(C(=O)N2CCCC(C(=O)Nc3ccc(Cl)cc3)C2)c1 (stereo not given)	0	-4
O=c1c(-c2ccccc2)c1-c1ccccc1	-14	nt
Cc1ccc(-c2cnc(N3CCCC(C(=O)NCCC(C)C)C3)nc2)cc1 (stereo not given)	-2	-3
O=C(NC1CCCCC1)c1cc2n(n1)CCCC2	-1	-4
CCn1cnc2ccc(-c3noc(-c4cccc(OC)c4)n3)cc21	0	76*
O=C(CCNc1ccc(F)c(Cl)c1)c1ccccc1	12	-7
Cc1ccc(CNC(=O)Cc2cn(C)c3ncccc23)o1	-1	0
SMILES	Pf apPOL block	mHTT-CaM PPI inh
O=C1C(=O)N(c2cccnc2)C(c2ccccc2)C1=C(O)c1ccccc1 (stereo not given)	-2	10
Cc1ccc(C)c(N2CCN(Cc3cc4c(cc3[N+](=O)[O-])OCO4)CC2)c1	-7	32
O=C(NC=Nc1cc([N+](=O)[O-])c(-c2ccncc2)n1-c1ccccc1)c1cccc(O)c1	4	64*
O=Cc1cc(Br)c(Sc2ccc(Cl)cc2)o1	-6	61*
Cc1cccc(CN2CCc3nc(N4CCCC4)ncc3C2)c1	8	84*
CCOc1cc(CNC(=O)CC2COc3ccccc3NC2=O)cc(OCC)c1OCC (stereo not given)	3	12
COc1ccc(N2CCN(C(=O)c3nc(-c4cccc(F)c4)n4c3CCCCC4)CC2)cc1	0	44
O=C(Cc1ccccc1F)N1CCCC(COc2cccc(C(=O)N3CCCCC3)c2)C1 (stereo not given)	-1	13
CCc1cc2c(=O)c(-c3nc4ccccc4n3C)c(COCC(=O)O)oc2cc1OC(=O)C(C)(C)C	-3	51*
Oc1ccc(/C=C/c2nc(-c3ccccc3O)n(-c3ccccc3)n2)cc1	6	92*
CSc1nc2cc(C)ccc2n1C	-7	-4
Cc1cc(-c2nnc(-c3ccc(C(F)(F)F)cc3)o2)no1	-9	nt
O=C(NCCN1CCCCCC1)c1ccc2c(c1)NC(=O)C1CCCCN21 (stereo not given)	1	11
Cc1ccc(CNC(=O)N2CCC3(CC2)Nc2cc(F)ccc2-n2cccc23)cc1	-2	66*
COC(=O)Oc1c(Cl)cc2oc(=O)sc2c1Br	2	93*
CCOc1ccc(-c2n[nH]c(C)c2-c2ccc(F)cc2)c(O)c1	1	24
CC(=O)C1=C(C)NC(SCC(=O)c2cccc(Cl)c2)=C(C#N)C1c1sccc1C (stereo not given)	100*	-48
